The whole screen tested about 5,500 compounds, of which about 2,000 (36%) were called active. About 18% were inconclusive and are not listed. No stated cut-off is given here; in the data, active means normalized growth mostly below about 0.91 (no sharp cut-off); inconclusive means no clear call, values can overlap the other calls; inactive means mostly above about 0.92. This is one part of the list.
Test: chemical genetic growth profiling, strain panel (AID 1159580);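 further: tested at 20 µM; growth read once vehicle control cultures reached saturation at 30 °C; 1 = growth at the plate median or of vehicle wells; lower values mean less growth of the strain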
Details: growth OD

Measured: normalized growth

CN(C)CCOC(=O)C(c1ccccc1)C1(O)CCCC1 (centres undefined)
inactive: S. cerevisiae deletion strains, locus YJR075W, strain HOC1, active compounds read low 1.01 | S. cerevisiae deletion strains, locus YKL009W, strain mrt4, active compounds read low 1.02 | S. cerevisiae deletion strains, locus YKL068W, active compounds read low 1.01 | S. cerevisiae deletion strains, locus YKL085W, strain MDH1 (second series), active compounds read low 1.04 | S. cerevisiae deletion strains, locus YKL085W, strain MDH1, active compounds read low 1.04 | S. cerevisiae deletion strains, locus YKL160W, strain elf1, active compounds read low 0.988 | S. cerevisiae deletion strains, locus YKR001C, strain vps1, active compounds read low 1.03 | S. cerevisiae deletion strains, locus YKR026C, strain gcn3, active compounds read low 0.973 | S. cerevisiae deletion strains, locus YKR091W, strain srl3, active compounds read low 0.982 | S. cerevisiae deletion strains, locus YLL001W, strain dnm1, active compounds read low 0.957 | S. cerevisiae deletion strains, locus YLL026W, active compounds read low 0.985 | S. cerevisiae deletion strains, locus YLL041C, strain sdh2, active compounds read low 0.99 | S. cerevisiae deletion strains, locus YLR027C, strain aat2, active compounds read low 0.985 | S. cerevisiae deletion strains, locus YLR039C, strain RIC1, active compounds read low 1.04 | S. cerevisiae deletion strains, locus YLR058C, strain SHM2, active compounds read low 1.01 | S. cerevisiae deletion strains, locus YLR102C, strain apc9, active compounds read low 1 | S. cerevisiae deletion strains, locus YLR113W, strain HOG1, active compounds read low 1.01 | S. cerevisiae deletion strains, locus YLR221C, strain rsa3, active compounds read low 1.03 | S. cerevisiae deletion strains, locus YLR258W, strain gsy2, active compounds read low 1.01 | S. cerevisiae deletion strains, locus YLR262C, strain YPT6 (second series), active compounds read low 0.995 | S. cerevisiae deletion strains, locus YLR262C, strain YPT6, active compounds read low 1.05 | S. cerevisiae deletion strains, locus YLR268W, strain sec22, active compounds read low 1.01 | S. cerevisiae deletion strains, locus YLR320W, strain mms22, active compounds read low 1.02 | S. cerevisiae deletion strains, locus YLR330W, strain CHS5, active compounds read low 1 | S. cerevisiae deletion strains, locus YLR342W, strain FKS1 (second series), active compounds read low 0.999 | S. cerevisiae deletion strains, locus YLR342W, strain FKS1, active compounds read low 0.958 | S. cerevisiae deletion strains, locus YLR357W, strain rsc2, active compounds read low 0.962 | S. cerevisiae deletion strains, locus YLR370C, strain arc18, active compounds read low 0.995 | S. cerevisiae deletion strains, locus YLR371W, strain rom2, active compounds read low 1.01 | S. cerevisiae deletion strains, locus YLR384C, strain iki3, active compounds read low 0.985 | S. cerevisiae deletion strains, locus YLR418C, strain cdc73, active compounds read low 1.05 | S. cerevisiae deletion strains, locus YML016C, strain PPZ1, active compounds read low 1 | S. cerevisiae deletion strains, locus YML032C, strain rad52, active compounds read low 1 | S. cerevisiae deletion strains, locus YML120C, strain ndi1, active compounds read low 0.988 | S. cerevisiae deletion strains, locus YML124C, strain tub3, active compounds read low 1.01 | S. cerevisiae deletion strains, locus YMR058W, strain fet3, active compounds read low 0.991 | S. cerevisiae deletion strains, locus YMR078C, strain ctf18, active compounds read low 1.03 | S. cerevisiae deletion strains, locus YMR125W, strain sto1, active compounds read low 0.989 | S. cerevisiae deletion strains, locus YMR129W, active compounds read low 0.986 | S. cerevisiae deletion strains, locus YMR205C, strain PFK2, active compounds read low 0.993 | S. cerevisiae deletion strains, locus YMR223W, strain ubp8, active compounds read low 1.02 | S. cerevisiae deletion strains, locus YMR231W, strain pep5, active compounds read low 0.975 | S. cerevisiae deletion strains, locus YMR307W, strain GAS1, active compounds read low 1.06 | S. cerevisiae deletion strains, locus YNL067W, strain RPL9B, active compounds read low 1.02 | S. cerevisiae deletion strains, locus YNL071W, strain lat1, active compounds read low 1.01 | S. cerevisiae deletion strains, locus YNL153C, strain GIM3, active compounds read low 1.01 | S. cerevisiae deletion strains, locus YNL183C, strain NPR1, active compounds read low 0.944 | S. cerevisiae deletion strains, locus YNL209W, strain ssb2, active compounds read low 1.02 | S. cerevisiae deletion strains, locus YNL233W, strain BNI4, active compounds read low 1.01 | S. cerevisiae deletion strains, locus YNL248C, strain rpa49, active compounds read low 1.03 | S. cerevisiae deletion strains, locus YNL250W, strain rad50, active compounds read low 1.01 | S. cerevisiae deletion strains, locus YNL271C, strain bni1, active compounds read low 1.02 | S. cerevisiae deletion strains, locus YNL298W, strain CLA4, active compounds read low 1.03 | S. cerevisiae deletion strains, locus YNL307C, strain MCK1, active compounds read low 1.02 | S. cerevisiae deletion strains, locus YNL322C, strain KRE1 (second series), active compounds read low 0.985 | S. cerevisiae deletion strains, locus YNL322C, strain KRE1, active compounds read low 0.982 | S. cerevisiae deletion strains, locus YNR049C, strain mso1, active compounds read low 0.987 | S. cerevisiae deletion strains, locus YNR052C, strain pop2, active compounds read low 1.01 | S. cerevisiae deletion strains, locus YOL006C, strain TOP1, active compounds read low 1.04 | S. cerevisiae deletion strains, locus YOL012C, strain htz1 1.15 | S. cerevisiae deletion strains, locus YOL147C, strain pex11, active compounds read low 1.01 | S. cerevisiae deletion strains, locus YOR001W, strain rrp6, active compounds read low 0.97 | S. cerevisiae deletion strains, locus YOR061W, strain CKA2, active compounds read low 1.01 | S. cerevisiae deletion strains, locus YOR069W, strain VPS5, active compounds read low 1.01 | S. cerevisiae deletion strains, locus YOR070C, strain gyp1, active compounds read low 0.997 | S. cerevisiae deletion strains, locus YOR080W, strain dia2, active compounds read low 0.981 | S. cerevisiae deletion strains, locus YOR083W, strain WHI5, active compounds read low 0.952 | S. cerevisiae deletion strains, locus YOR106W, strain vam3, active compounds read low 0.993 | S. cerevisiae deletion strains, locus YOR136W, strain idh2, active compounds read low 1.02 | S. cerevisiae deletion strains, locus YOR144C, strain elg1, active compounds read low 1.01 | S. cerevisiae deletion strains, locus YOR184W, strain ser1, active compounds read low 1.02 | S. cerevisiae deletion strains, locus YOR231W, strain MKK1, active compounds read low 0.997 | S. cerevisiae deletion strains, locus YOR265W, strain rbl2, active compounds read low 0.998 | S. cerevisiae deletion strains, locus YOR270C, strain vph1, active compounds read low 0.957 | S. cerevisiae deletion strains, locus YOR290C, strain snf2, active compounds read low 1.02 | S. cerevisiae deletion strains, locus YOR316C, strain cot1, active compounds read low 1.02 | S. cerevisiae deletion strains, locus YPL051W, strain arl3, active compounds read low 1.02 | S. cerevisiae deletion strains, locus YPL055C, strain LGE1, active compounds read low 1.01 | S. cerevisiae deletion strains, locus YPL078C, strain atp4, active compounds read low 0.961 | S. cerevisiae deletion strains, locus YPL106C, strain sse1, active compounds read low 1.01 | S. cerevisiae deletion strains, locus YPL240C, strain hsp82, active compounds read low 1.01 | S. cerevisiae deletion strains, locus YPL241C, strain CIN2, active compounds read low 0.988 | S. cerevisiae deletion strains, locus YPL256C, strain CLN2, active compounds read low 0.984 | S. cerevisiae deletion strains, locus YPR119W, strain clb2, active compounds read low 1.01 | S. cerevisiae deletion strains, locus YPR141C, strain kar3, active compounds read low 1.03 | S. cerevisiae deletion strains, locus YPR163C, strain tif3, active compounds read low 1.02 | S. cerevisiae deletion strains, locus YPR167C, strain met16, active compounds read low 1.01 | S. cerevisiae deletion strains, strain wtn01, active compounds read low 1.01 | S. cerevisiae strains, strain wild type, active compounds read low 1

Source: PubChem BioAssay AID1159580 (chemical genetic matrix, 2015)
